Results published in PubChem BioAssay AID463173 (ICCB-Longwood Screening Facility, Harvard Medical School, 2010).
Out of some 52,000 compounds screened, about 1,700 (3.3%) were called active. The full list was thinned out, with actives kept by preference. Values without a mark were called inactive. No stated cut-off is given here; in the data, active means survival mostly below about 52% (no sharp cut-off); inactive means mostly above about 56%.

Test system: Wild type
Experiment: growth inhibition of S. aureus wild type versus tarO mutant, primary screen, teichoic acid synthesis inhibitors, RN4220, OD600 (AID 463173)
Details: S. aureus RN4220 wild type/DeltatarO growth, OD600, 18 h, stronger effect = lower value, screened at 18.75 µg/mL (by protocol)

SMILES | survival
Cc1ccc(Cl)cc1-n1ncc2c(N3CCN(Cc4ccccc4)CC3)ncnc21 | 120%
COc1ccc(Cl)cc1NC(=O)c1c(NCc2ccc(C)o2)sc2c1CCCCC2 | 80%
COc1ccc(-n2ncc3c(NCCCOC(C)C)ncnc32)cc1 | -2% (active)
CCc1ccccc1NC(=O)Nc1cc(C(=O)NCc2ccc(OC)cc2)ccc1N1CCCC1 | 128%
CCn1ccc2cc(S(=O)(=O)N3CCC(C(=O)NCc4ccc(OC)cc4)CC3)ccc21 | -3% (active)
CCOc1cccc(C2c3c(oc4cc(C)c(C)cc4c3=O)C(=O)N2c2nc(C)c(C)s2)c1 (configuration not stated) | 71%
CC(C)c1ccc(NC(=O)CSC2=Nc3ccccc3C3=NC(CC(=O)NCc4ccc(F)cc4)C(=O)N23)cc1 (configuration not stated) | 73%
Cc1oc2c(C)c3oc(=O)c(CC(=O)N4CCCCC4)c(C)c3cc2c1C | 83%
Cc1cc2n(n1)C(c1ccccc1)Nc1ccccc1-2 (configuration not stated) | 123%
Cc1ccc(S(=O)(=O)NCCc2cn3ccsc3n2)cc1 | 57%
Cc1cc(C)n2nc(SCC(=O)Nc3cccc(C(F)(F)F)c3)nc2n1 | 56%
CNC(=S)N(CCN1CCOCC1)Cc1cc2cc(C)c(Cl)cc2[nH]c1=O | 113%
CC1(C)CC2(C=CC(=O)CC2)CCO1 (configuration not stated) | 96%
CC(CNC(=O)c1cc2cc(S(=O)(=O)N3CCCCC3)ccc2n1C)c1ccccc1 (configuration not stated) | 55%
CCCNC(=O)c1ccc2nc(CCc3ccccc3)oc2c1 | 73%
CC(C)c1ccccc1NC(=O)Cn1cnc2c1c(=O)n(C)c(=O)n2C | 93%
COc1cccc(NC(=O)CCc2nnc3n(Cc4ccccc4Cl)c(=O)c4ccccc4n23)c1 | 84%
CC(C)C(=O)N1CCN(c2ccc(NC(=O)c3ccccc3)cc2)CC1 | 95%
Cc1c(-c2nsc(NC(=O)c3ccccc3)n2)nnn1-c1ccc(C(F)(F)F)c(Cl)c1 | 80%
Cc1ccc(-c2cn3c(n2)sc2cc(C(=O)NCCCN4CCCCC4)ccc23)cc1 | -1% (active)
COC(=O)c1cc2oc(C)cc2n1CC(=O)Nc1cc(Cl)ccc1OC | 88%
CCOc1ccc(Nc2cc(C(=O)NCc3ccccc3Cl)c3ccccc3n2)cc1 | 92%
Cc1ccc(C)c2sc(N3CCN(C(=O)c4ccco4)CC3)nc12 | 159%

SMILES | survival
CCOC(=O)CNC(=O)c1cc2c(=O)oc3ccccc3c2s1 | 146%
Cc1ccc2c(CNC3CCCC3)c(C(=O)O)n(Cc3ccc(F)cc3)c2c1 | 111%
CCc1cccc(-n2nnc(-c3nsc(NC(=O)c4cccs4)n3)c2C)c1 | -6% (active)
COC(=O)c1sc(NC(=O)/C=C/c2ccc(OC)c(OC)c2)c(C(=O)OC)c1C | 55%
Cc1ccc(Cl)c2c1N[C@@H](c1ccc(C(=O)O)cc1)[C@H]1CC=C[C@@H]21 | 10% (active)
CCOc1ccc(-c2cc(CCCC(=O)NCCc3cc(OC)c(OC)c(OC)c3)no2)cc1 | 59%
Cc1cc(Nc2ccc(Br)c(C)c2)n2nc(-c3ccco3)nc2n1 | -6% (active)
Cc1ccn2c(Nc3ccccc3C)c(-c3ccccc3)nc2c1 | -3% (active)
Cc1ccccc1Cn1nnc2c(=O)[nH]c(C3CCN(C(=O)c4ccc(F)cc4)CC3)nc21 | 74%
N#Cc1c(NC(=O)c2cc3nc(-c4ccc(Br)cc4)cc(C(F)(F)F)n3n2)sc2c1CCCC2 | 0% (active)
Cc1ccc(NC(=O)Nc2nc3c(s2)CCCCCC3)cc1C | 69%
O=C(NCCCN1CCN(c2cccc(Cl)c2)CC1)c1cnn(-c2ccc(F)cc2)c1-n1cccc1 | 0% (active)
CCOC(=O)c1oc2c(c1C)-c1nn(Cc3cccc(Cl)c3)cc1CC2 | 66%
CCC(=O)C1=C(c2ccc(F)cc2)N(C(=O)CC)n2c(nnc2-c2ccc(OC)cc2)S1 | 53%
Cc1ccc2nc(Cl)c3cc(C(=O)NC4CCCCC4)sc3c2c1 | 76%
Cc1cccc(-c2nc(CCNC(=O)Cc3ccccc3)cs2)c1 | -1% (active)
CCOc1ccc(-n2c(C)nc3cc(C(=O)NC4CCCC4)ccc32)cc1 | 67%
CC(=O)c1ccc(OC(=O)c2c(-c3ccccc3Cl)noc2C)cc1 | 56%
CCOCCCN(Cc1ccco1)C(=O)c1cc2c(=O)[nH]c3ccc(C)cc3c2s1 | 127%
COc1ccc2c(c1)c1c(c(=O)n(-c3ccccc3C)c(=O)n1C)n2C | 81%
Cc1cccc(CNC(=O)c2ccc(N3Cc4ccccc4Oc4ncccc43)s2)c1 | 69%
CCCn1c2ccccc2c2cnn(CC(=O)NC(C)CC)c(=O)c21 (configuration not stated) | 64%
COc1ccc(NC(=O)CC2C(=O)N(c3ccc(F)cc3)C(=O)N2Cc2ccco2)cc1 (configuration not stated) | 90%

SMILES | survival
CCCCCn1c(=O)[nH]c2cc(C(=O)Nc3ccc(OC)c(OC)c3)ccc2c1=O | 74%
CCCCN(CCCC)C(=O)c1cc2c(=O)n3ccccc3nc2s1 | 61%
CCOc1ccc(N(CC)C(=O)Cn2cnc3sc(C)c(S(=O)(=O)N4CCN(c5ncccn5)CC4)c3c2=O)cc1 | 78%
CCC(C)NC(=O)CSc1nc(-c2ccc(F)cc2)cc(C(F)(F)F)n1 (configuration not stated) | 81%
O=C(Nc1ccc2nc(SCC(=O)N3CCCC3)sc2c1)c1ccc(F)cc1 | 87%
CN(Cc1ccccc1)C(C(=O)NC1CCCCC1)c1ccc(Cl)cc1 (configuration not stated) | 74%
Cc1ccc(N2C(=O)CSC23C(=O)N(CC(=O)Nc2ccc(C(C)C)cc2)c2ccccc23)cc1C (configuration not stated) | 80%
CCC(CC)C(=O)Nc1cc(-c2cccc(C)c2)nn1-c1ccccc1 | 69%
CC(C)(C)c1ccc(-c2nnc(-c3ccccc3NC(=O)c3ccc(F)cc3F)o2)cc1 | 144%
CCOC(=O)c1oc2c(c1C)-c1nn(Cc3ccc(Cl)cc3)cc1CC2 | 2% (active)
COc1ccc(Br)cc1CNC(=O)c1cc(=O)[nH]c2ccc(S(=O)(=O)N3CCCCC3C)cc12 (configuration not stated) | 105%
Cc1nn2c3c(cnc2c1-c1ccc(Cl)cc1)C(=O)CC(c1ccc(C(C)C)cc1)C3 (configuration not stated) | 78%
COc1ccc(OCCCn2c(C3CC(=O)N(c4ccc(F)cc4)C3)nc3ccccc32)cc1 (configuration not stated) | 85%
Cc1cccc(C)c1NC(=O)CSc1nc2ncccc2o1 | 63%
Cc1ccc(C)c(N2CCN(c3nc4ccccc4c(=O)n3-c3ccccc3)CC2)c1 | 10% (active)
COc1ccccc1CC(=O)Nc1ccc2nc(N3CCC(C)CC3)cc(C)c2c1 | 71%
O=C(NCc1ccccc1)c1ccc2c(c1)N(Cc1cccc(Cl)c1)C(=O)c1ccccc1S2(=O)=O | 74%
CCN1CCN(C(C)C(=O)NC(c2ccccc2)c2ccccc2)CC1 (configuration not stated) | 113%
COc1cccc(/C=C(\C#N)c2nc3ccc(C)cc3[nH]2)c1 | 53%
CCOc1ccc(-c2c(C)nn3c(C)c(C(=O)NCCN(C)C)cnc23)cc1OCC | 87%
COC(=O)c1cc(NC(=O)[C@H](CCS(C)(=O)=O)N2Cc3ccccc3C2=O)cc(C(=O)OC)c1 | 87%
CCn1cc2nc(SCc3cccc(C(F)(F)F)c3)n(Cc3ccc(OC)cc3)c(=O)c2n1 | 71%
Cc1cc(-n2c(C)nc3ccccc3c2=O)ccc1NC(=O)c1cccc([N+](=O)[O-])c1C | -2% (active)

SMILES | survival
CCOC(=O)c1ccc(NC(=O)CSc2cn(CC(=O)N3CCCC3)c3ccccc23)cc1 | 89%
Cc1ccc(S(=O)(=O)NCC(c2ccc(N(C)C)cc2)N2CCOCC2)cc1 (configuration not stated) | 65%
COc1ccc(OCCn2c(C(C)Oc3ccccc3)nc3ccccc32)cc1 (configuration not stated) | 72%
CC1CCN(C(=O)Cn2ncc3c4ccccc4n(Cc4ccc(Cl)cc4)c3c2=O)CC1 | 95%
CCc1ccc(CN(Cc2ccco2)C(=O)COc2ccccc2Cl)cc1 | 85%
COc1cccc(-c2nc(CS(=O)(=O)CC(=O)NCc3cccc(Cl)c3)c(C)o2)c1 | 82%
COc1ccccc1CNC(=O)COCc1cc(-c2ccc3c(c2)OCO3)on1 | 19%
CN(c1ncnc2c1c(-c1ccccc1)cn2-c1cccc(Cl)c1)C1CCCCC1 | 89%
Cc1ccc(N2CC(NC(=O)C3CCCC3)CC2=O)cc1 (configuration not stated) | 55%
CC1(c2ccccc2)CC(C)(C)N(C(=O)c2ccccc2Cl)c2ccccc21 (configuration not stated) | -2% (active)
CCCN(CCC)C(=O)CSc1c2c(nc3ccc(Cl)cc13)CCCC2 | 52%
COC(=O)c1c(-c2cccs2)csc1NC(=O)c1cc(OC)c(OC)c(OC)c1 | 76%
O=S(=O)(Nc1cccc(-c2ccc(N3CCCCCC3)nn2)c1)c1ccccc1 | 1% (active)
O=C(CSc1ncc(CO)n1Cc1ccc(Cl)cc1)NCc1ccc(F)cc1 | 14% (active)
O=C(NCc1ccccc1)N(Cc1cccnc1)Cc1cc2cc3c(cc2[nH]c1=O)OCCO3 | 102%
Cc1ccc(NC(=O)CC(c2ccc(F)cc2)N2Cc3ccccc3C2=O)cc1C (configuration not stated) | 88%
CCc1ccc(Sc2cc(C(=O)NCCCN3CCCC(C)C3)c3ccccc3n2)cc1 (configuration not stated) | 71%
Cc1c(C(=O)Nc2ccc(F)c(Cl)c2)sc2nc3n(c(=O)c12)CCC3 | 81%
Cc1ccc2ccc3cc(C(=O)N4CCN(c5ccccc5)CC4)nc3c2[nH]1 | 128%
CCCCNC(=O)c1sc2ncccc2c1-n1cccc1 | 47%
O=C1c2[nH]nc(-c3ccccc3O)c2C(c2ccc(Cl)cc2)N1CCc1ccccc1 (configuration not stated) | 4% (active)
CCOc1ccccc1NC(=O)Cn1c(=O)n(-c2ccccc2)c(=O)c2c1c1cc(C)ccc1n2C | 84%
COc1cc(Cl)c(C)cc1NC(=O)c1nn(-c2ccc(C)cc2)c(=O)n(C)c1=O | 66%
